The list is not random: actives were taken first. Their share in the collection is about 2.8%.
PI5P4K alpha inh = inhibitors of human PI5P4K alpha | AID 652105 | 330,000 tested, 1.2% active | P48426 | max response, % | PI5P4Kalpha enzyme, ADP-Glo luminescence, 60 min; hits give low values; active = max response of -50% or lower; inconclusive = between -30% and -50%; inactive = -30% or higher; note: value at the top dose of about 77 µM; % is set by controls: 0 for no effect and ±100 for the full control effect
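Luminescence from ADP-Glo served as readout of PI5P4Kalpha activity in a qHTS format. Reaction: enzyme, substrate, compound, ATP at 5 microM final, 60 min at RT.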
Pol eta inh-1 = blocks human DNA polymerase eta activity; Q9Y253; recombinant Pol eta, fluorescent DNA replication assay; Potency, µM (titrated, usually from 114 µM), for inactives: at the top dose activity change, negative = inhibition, actives largely listed as inhibitors; 390,000 tested, 1.2% active; note: potency is the fitted concentration of half-maximal effect; % is set by controls: 0 for no effect and ±100 for the full control effect
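Fluorescent replication assay: 50 nM final substrate added after a 15 min room-temperature compound preincubation with 10 nM enzyme. Signal taken at 0 min and again at 10 min.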
WRN inhibitor = blocks human WRN helicase; WRN helicase unwinding, fluorescent forked duplex, kinetic; Potency, µM (doses to about 114 µM), without a hit: at the highest dose activity change, negative = inhibition, usual class: inhibitors; 360,000 tested, 0.46% active; AID 651768; note: potency is the fitted concentration of half-maximal effect; % is set by controls: 0 for no effect and ±100 for the full control effect; nearly all actives have a fitted effect of over 55% in size
Target sequence (Q14191 whole entry, looked up): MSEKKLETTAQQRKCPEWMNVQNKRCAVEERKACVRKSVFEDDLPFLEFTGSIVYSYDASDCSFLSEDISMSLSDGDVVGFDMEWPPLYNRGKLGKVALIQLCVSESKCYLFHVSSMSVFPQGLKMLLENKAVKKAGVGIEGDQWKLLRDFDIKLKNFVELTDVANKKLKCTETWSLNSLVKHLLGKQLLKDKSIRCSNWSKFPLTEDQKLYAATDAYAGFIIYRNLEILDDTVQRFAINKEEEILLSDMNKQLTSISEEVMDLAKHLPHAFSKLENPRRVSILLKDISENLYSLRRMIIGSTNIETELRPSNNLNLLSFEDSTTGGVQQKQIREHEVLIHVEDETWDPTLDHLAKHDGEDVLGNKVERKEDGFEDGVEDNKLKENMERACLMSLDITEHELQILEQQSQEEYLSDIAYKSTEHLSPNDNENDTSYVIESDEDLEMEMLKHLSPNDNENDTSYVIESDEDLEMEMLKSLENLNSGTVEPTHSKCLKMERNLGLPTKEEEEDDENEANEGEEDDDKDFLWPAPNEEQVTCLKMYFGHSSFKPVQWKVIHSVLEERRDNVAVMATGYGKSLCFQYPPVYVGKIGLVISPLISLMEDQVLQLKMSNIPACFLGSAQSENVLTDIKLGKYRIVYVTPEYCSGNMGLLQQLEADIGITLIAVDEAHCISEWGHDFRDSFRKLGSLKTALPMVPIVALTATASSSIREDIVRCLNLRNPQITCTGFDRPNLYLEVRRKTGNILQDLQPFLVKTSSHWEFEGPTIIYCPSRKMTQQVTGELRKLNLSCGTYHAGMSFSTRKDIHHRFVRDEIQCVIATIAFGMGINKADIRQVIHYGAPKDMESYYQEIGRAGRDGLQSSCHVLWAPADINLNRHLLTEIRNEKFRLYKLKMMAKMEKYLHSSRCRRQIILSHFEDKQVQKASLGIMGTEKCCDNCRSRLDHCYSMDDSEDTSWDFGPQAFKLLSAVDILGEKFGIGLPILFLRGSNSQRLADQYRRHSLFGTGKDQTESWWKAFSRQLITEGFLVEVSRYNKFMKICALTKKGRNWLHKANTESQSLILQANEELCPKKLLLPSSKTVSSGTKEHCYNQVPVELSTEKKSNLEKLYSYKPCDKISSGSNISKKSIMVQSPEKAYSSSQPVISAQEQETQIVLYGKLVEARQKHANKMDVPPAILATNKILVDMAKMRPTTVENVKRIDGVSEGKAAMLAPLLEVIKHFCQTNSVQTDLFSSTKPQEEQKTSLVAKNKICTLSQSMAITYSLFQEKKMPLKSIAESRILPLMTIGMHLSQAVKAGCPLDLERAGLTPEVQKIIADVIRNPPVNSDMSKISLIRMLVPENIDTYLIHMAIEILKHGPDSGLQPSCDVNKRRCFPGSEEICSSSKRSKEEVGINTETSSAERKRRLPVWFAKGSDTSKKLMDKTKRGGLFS
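WRN at 20 nM final was preincubated with compound for 15 min at room temperature; reaction started with 100 nM forked duplex oligonucleotide carrying fluorophore and quencher plus 2 mM ATP (final). Unwinding followed kinetically by red fluorescence (ex 525/em 598 nm).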
Pol iota inh = inhibitors of human DNA polymerase iota; Q9UNA4; Pol iota fluorescent replication assay, 10 min; Potency, µM (series often up to 115 µM), inactives show at the highest dose activity, negative = inhibition, hits mostly inhibitors; 390,000 tested, 1% active; note: potency is the fitted concentration of half-maximal effect
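Pol iota at 10 nM preincubated 15 min with compounds at room temperature; reaction started with fluorescent substrate, 50 nM final. Fluorescence read kinetically at 0 and 10 min; buffer-only wells as negative control.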
Pol beta inh = blocks human DNA polymerase beta activity. Potency, µM (doses to about 114 µM), without a hit: at the highest dose activity change, negative = inhibition, actives largely listed as inhibitors. Pol beta primer extension/strand displacement, fluorescence kinetic. 340,000 tested, 1.3% active. AID 485314; note: potency is the fitted concentration of half-maximal effect; % is set by controls: 0 for no effect and ±100 for the full control effect
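Homogeneous kinetic assay of primer extension and strand displacement by 10 nM Pol beta, preincubated 15 min at room temperature with compound before 50 nM substrate (final) was added. Read at 0 and 10 min; four-parameter Hill fit.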
Pol kappa inh-1 = DNA polymerase kappa (human) inhibition. Q9UBT6. purified Pol kappa, fluorescent DNA synthesis assay, 10 min. Potency, µM (titrated, usually from 107 µM), without a hit: at the top dose activity, negative = inhibition, actives largely listed as inhibitors. 400,000 tested, 0.53% active. AID 588579; note: potency is the fitted concentration of half-maximal effect; % is set by controls: 0 for no effect and ±100 for the full control effect
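Kinetic fluorescence readout at 0 and 10 min followed reaction start with substrate at 50 nM final. Beforehand, enzyme (10 nM Pol kappa) stood 15 min with compound at room temperature; buffer-only wells were negative controls.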
GALK confirm = confirmation of human galactokinase (GALK) inhibitors; Potency, µM (highest dose often 115 µM), inactives show top-dose activity, negative = inhibition, actives largely listed as inhibitors; purified GALK, Kinase-Glo ATP depletion luminescence; AID 2015; shares compounds with Pol eta inh-1; 150 tested, 70% active
Redox cycling = counter-screen for GALK inhibitors: redox cycling H2O2 generation. Potency, µM (titrated, usually from 115 µM), without a hit: top-dose activity change, negative = H2O2 signal, most hits filed as inhibitors. shares compounds with Pol eta inh-1. AID 2035. Phenol red-HRP H2O2 redox cycling, absorbance 600 nm. 150 tested, 40% active
HEK293 viability = HEK-293 cytotoxicity, GALK inhibitor secondary; shares compounds with Pol eta inh-1; HEK-293 viability, ATP luminescence (CellTiter-Glo), 24/48 h; Potency, µM (titrated, usually from 46.1 µM), inactives show at the highest dose activity change, negative = cytotoxicity, most hits filed as inhibitors; 170 tested, 10% active; AID 2547; note: potency is the fitted concentration of half-maximal effect; % is set by controls: 0 for no effect and ±100 for the full control effect
Pol kappa inh-2 = confirmation of human DNA polymerase kappa inhibitors. AID 720501. Potency, µM, hits mostly inhibitors. purified Pol-kappa, fluorescent strand-displacement substrate. 920 tested, 76% active. shares compounds with Pol eta inh-1; note: potency is the fitted concentration of half-maximal effect
Pol eta inh-2 = Pol eta (human) inhibition, cherry-pick confirmation; Potency, µM, hits mostly inhibitors; Pol eta primer extension, TAMRA/BHQ fluorescence, 10 min; 2,600 tested, 64% active; shares compounds with Pol eta inh-1; note: potency is the fitted concentration of half-maximal effect
An asterisk follows results filed as active; ? = inconclusive; · = not tested or not shown; ! = a repeat was not active; [ ] = remark or other dose. Unless noted, calls come from the whole dose curve; as a rule, active = well fitted curve in the direction sought with a large enough effect; inconclusive = small, poorly fitted or top-dose-only effect, or another doubt; inactive = no such curve, though single readings can be large; an effect the other way counts as inactive or inconclusive.

SMILES	PI5P4K alpha inh	Pol eta inh-1	WRN inhibitor	Pol iota inh	Pol beta inh	Pol kappa inh-1	Pol eta inh-2	others
Cc1ccc2nc(/C(C#N)=C/c3ccc(-c4ccccc4C(=O)O)o3)[nH]c2c1	?	20µM*	-17.6%[11.6 µM]	?	22.4µM*	?	·	Pol kappa inh-2=?
CN(c1ccc(F)cc1)S(=O)(=O)c1ccc(Cl)c(C(=O)NCC(c2ccco2)N2CCCCC2)c1 (stereo unspecified)	-0.8	-24.8%	-8.4%	17.3%	·	-14.2%	·
COCCN(C(=O)COC(=O)COc1ccc2c(c1)CCC2)c1c(N)n(Cc2ccccc2)c(=O)[nH]c1=O	7.8	-19.6%	-1.1%	8.5%	·	-9.6%	·
N#Cc1c(/N=C/c2ccc(-c3ccccc3C(=O)O)o2)sc2c1CCCC2	-14.2	28.2µM*	-27.5%	?	28.2µM*	-30.9%	67.5*
CC(C)(C)c1ccc(S(=O)(=O)/C=C\C#N)cc1	·	·	·	·	·	-4.6%[19.4 µM]	·
COc1ccccc1C(=O)Nc1ccc(-c2cc(C(F)(F)F)nn2-c2ccccc2)cc1	·	-19.5%	·	2.0%	-13.9%	-17.8%	·
COC[C@H](NS(=O)(=O)c1ccc(Br)cc1F)[C@@H](O)c1ccccc1	-2.3	-10.2%	2.8%	·	·	·	·
COc1cc(C(=O)O)cc(OC)c1OCc1cc(C(=O)O)oc1C	-16.1	3.16µM*	-13.4%	?	17.8µM*	-41.9%	47.8*	Pol kappa inh-2=42.3*
Cn1nc(C(=O)Nc2ccc(S(=O)(=O)Nc3ncccn3)cc2)ccc1=O	-15.4	28.2µM*	-31.5%	?	-22.6%	?	67.5*
O=C(CCCn1c(=O)c2sccc2n(CC(=O)NCc2ccco2)c1=O)NCc1ccco1	·	79.4µM*	-10.6%[11.6 µM]	?	-0.7%	-9.7%	?
CCOc1cc(/C=C2\N=C(SC)SC2=O)cc([N+](=O)[O-])c1OC(C)=O	?	?	?	?	22.4µM*	44.7µM*	·	Pol kappa inh-2=84.4*
CCOC(=O)[C@]12CCCC=C1N(Cc1ccccc1)C(=O)[C@H](CC(=O)NCc1cccc3ccccc13)C2	-2.0	·	1.9%	·	·	·	·
COc1ccc(-c2csc(NC(=O)CCN3C(=O)C4CC=CCC4C3=O)n2)cc1OC (stereo unspecified)	-0.6	-22.2%	-9.5%	12.4%	·	2.8%	·
COc1ccc(/C=C2\SC(=S)N(CCC(=O)Nc3ccc(O)cc3)C2=O)cc1	-6.5	-6.9%	4.4%	92.3%	1.9%	-4.7%	·
CC#CCCCC(=O)Nc1cccc(C(=O)O)c1	-5.4	14.1µM*	-14.5%[57.1 µM]	?	4.3%	?	?
Cc1nc2cnc(OCc3ccccc3)nc2n(CCc2ccccc2)c1=O	·	·	·	·	·	11.2%[60.1 µM]	·
CC(C)S(=O)(=O)C1=NSC2=NC(=O)/C(=C\c3ccc(-c4cccc(C(=O)O)c4)o3)C(=N)N21	-104.4*	7.94µM*	?	5.62µM*	31.6µM*	28.2µM*	30.1*	Pol kappa inh-2=16.8*
CC(=O)Nc1ccc2c(O)cc(S(=O)(=O)O)cc2c1	-22.2	31.6µM*	-33.6%	20µM*	·	?	?	Pol kappa inh-2=?
Cc1oc2c(cc(NS(=O)(=O)c3ccc(C(C)C)cc3)c3ccccc32)c1C(=O)O	-23.1	44.7µM*	-6.4%[11.6 µM]	?	50.1µM*!	?	?	Pol kappa inh-2=?
Cc1cc(/C=c2\sc3nc4ccccc4n3c2=O)c(C)n1-c1ccc(C(=O)O)cc1	1.8	22.4µM*	?	44.7µM*	22.4µM*	-38.0%	?
COc1ccc(NC(=S)NC(NC(=O)c2ccccc2Cl)C(Cl)(Cl)Cl)c([N+](=O)[O-])c1 (stereo unspecified)	·	-2.8%	-10.6%[57.1 µM]	10.2%	?	-15.2%	·
Cc1ccc(-c2csc(NC(=O)c3ccc(C)o3)n2)cc1	0.2	-20.8%	-17.6%	13.0%	-29.0%	-22.9%	·
CN(C)c1ccc(N=c2sc3ccccc3n2C)cc1	·	-14.4%	-21.7%	6.1%	-0.6%	-11.0%	·
C=CCN(CC=C)CC(=O)Nn1c(C)ccc1C	-8.1	20µM*	?	?	·	?	?
CCOC(=O)c1sc2nc3c(SCCC#N)cc(C(=O)c4cc(F)ccc4O)cn3c(=O)c2c1C	-28.9	0.8%	-15.3%	29.1%	1.8%	0.5%	·
SMILES	PI5P4K alpha inh	Pol eta inh-1	WRN inhibitor	Pol iota inh	Pol beta inh	Pol kappa inh-1	Pol eta inh-2	others
O=C1NC(=S)NC1=Cc1ccco1	-93.2*	12.6µM*	-118.1%	?	·	?	75.7*	Pol kappa inh-2=33.6*
CCOc1ccc(Cl)cc1C1=CC(=O)C[C@H](c2ccc(OC)cc2)C1	2.3	-7.0%	-4.6%	1.6%	·	-9.6%	·
CC(c1ccccc1)C1C(C#N)=C(N)SC(N)=C1C#N (stereo unspecified)	?	?	-11.5%	-1.8%	11.6%	-12.7%	·
CN(C)c1ccc(/C=C/c2c3c(nc4ccccc24)CCCC3)cc1	·	·	·	28.0%	·	0.0%	·
COCCn1c(SC(C)C(=O)NCC2CCCO2)nc2sc3c(c2c1=O)CCC3 (stereo unspecified)	-18.0	?	-23.1%	?	·	-1.9%	?
S=c1[nH]nc(-c2cc(-c3ccco3)[nH]n2)n1-c1ccccc1Cl	-56.6*	31.6µM*	50.1µM*	?	?	?	?
